Data on 63 compounds can be found in PubChem BioAssay AID431 (Sanford-Burnham Center for Chemical Genomics, 2006).

SMILES strings stand for the structures. Out of some 63,000 compounds screened, about 1,100 (1.7%) were called active.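 Rule for the calls: active = compounds whose percent cytotoxicity in the single-dose primary screen, scaled between solvent and toxic-drug controls, exceeds 50; inactive = the rest.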 The list comes from a sample in which actives are over-represented; it also holds similar structures and randomly drawn compounds. Results with a measured potency or affinity are listed apart.

This experiment can be described thus: viability loss of HPDE-C7K cells – cell-based, fluorescence, HTS, primary screen (AID 431).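 Note: 0% = DMSO solvent wells and 100% = doxorubicin-treated wells.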 The following applies: HPDE-C7K KRASV12 cells, Alamar Blue viability, 48 h; at 10 µM; stronger effect = higher value. In general terms: The colour change of resazurin is a common sign of viable cells or microbes.
Regarding `CSc1nnc(-c2sc3cc(Cl)ccc3c2Cl)n1C`, the cytotoxicity is -20.3% (inactive). Then `Cc1occc1-c1nnc(SCC(=O)N2CCCc3ccccc32)n1Cc1ccco1`, with -3.2% (inactive). As for `N#Cc1nc(-c2ccc(F)cc2)oc1N1CCCC1`, the cytotoxicity was 3.4% (inactive). Then `COc1cccc(NC(=O)CN2CCN(S(=O)(=O)c3ccc(C(C)C)cc3)CC2)c1`, with -4.2% (inactive). Then `N#Cc1ccc(-c2ccco2)nc1SCC(=O)c1ccc(Cl)cc1`, with 19.1% (inactive); and `Cc1nc2ccc(NC(=O)N3CCOCC3)cc2s1`, with -19.1% (inactive). Then `CCOC(=O)Nc1ccc2c(c1)Sc1ccccc1N2C(=O)CCN1CCOCC1`, with 1.2% (inactive); and `COc1cccc(-c2nnc(NC(=O)c3ccc(S(=O)(=O)N4CC(C)OC(C)C4)cc3)o2)c1` (stereo not drawn), with -4.2% (inactive); and `CCCCNC(=O)C(C#N)c1nc2ccccc2nc1N1CCCC1` (stereo not drawn), with -16.3% (inactive). On to `CC(=O)NC1(C(F)(F)F)C(=O)Nc2c1c(=O)[nH]c(=O)n2Cc1ccco1` (stereo not drawn), for which the cytotoxicity was -16.1% (inactive). As to `CCOc1ccc2noc3c2c1C(=O)c1ccccc1-3`, the cytotoxicity is 23.3% (inactive). With `COc1ccc(CCNS(=O)(=O)c2ccc3c(c2)CCN3C(=O)C2CC2)cc1OC`, the cytotoxicity was -6.7% (inactive).

Consider `O=C1CC(N2CCN(c3nc4ccccc4s3)CC2)C(=O)N1Cc1cccs1` (stereo not drawn), for which the cytotoxicity was 5.6% (inactive). Then `CC1CCCN(C(=O)c2ccc3nc[nH]c3c2)C1` (stereo not drawn), with -23.2% (inactive); and `O=C(Nc1nnc(-c2ccco2)o1)C1CCCCC1`, with 4.3% (inactive). Then `CC1(C)Cc2ccccc2-c2nc(NCCO)n(-c3ccccc3)c(=O)c21`, with -9.1% (inactive). Turning to `Nc1c(S(=O)(=O)c2cccs2)c2nc3ccccc3nc2n1/N=C/c1cccc(O)c1`, the cytotoxicity was 65.7% (active).

As for `N#CC(C(=O)NC1CCCCC1)c1nc2ccccc2nc1N1CCCCC1` (stereo not drawn), the cytotoxicity was -0.2% (inactive). `C=CS(=O)(=O)c1ccc(Oc2ccc(S(=O)(=O)C=C)cc2)cc1`: the cytotoxicity was 94.8% (active).

For the compound `O=C(NCc1nc2ncc(Br)cc2[nH]1)c1ccccc1`, the cytotoxicity was -7.6% (inactive). Then `O=C(CSc1ncnc2sc3c(c12)CCCCC3)NCc1ccco1`, with 1.1% (inactive). Then `COC(=O)c1c(C)[nH]c(C(=O)C(C)Sc2nnc(-c3cc(OC)c(OC)c(OC)c3)o2)c1C` (stereo not drawn), with 11.4% (inactive); and `COc1ccc(Cl)cc1NC(=O)CN(C(=O)c1ccco1)C1CCCCC1`, with 4.7% (inactive). Then `Cc1ccc(-c2csc3nc(C)n(-n4cccc4)c(=O)c23)o1`, with 0.5% (inactive).

`CCOc1ccc2[nH]c(=O)c(CN(Cc3cccs3)C(CC)c3nnnn3C(C)(C)CC)cc2c1` (stereo not drawn): the cytotoxicity was 30.4% (inactive). On to `O=C(O)c1c(-c2ccccc2)c2oc3ccccc3c2[nH]c1=O`, for which the cytotoxicity was 81.6% (active).

With `COc1cc(S(=O)(=O)N(Cc2cccnc2)Cc2ccco2)ccc1-n1cnnn1`, the cytotoxicity was 6.5% (inactive). Then `OCCN(CCO)c1ncnc2c1sc1nc(N3CCOCC3)c3c(c12)CCCC3`, with 34.4% (inactive). Then `COc1cccc2sc(Nc3nc(-c4ccccn4)cs3)nc12`, with 58.6% (active). Then `CCOC(=O)CSc1nnc(CNC(=O)c2ccco2)n1C`, with -0.1% (inactive); and `Cn1nc(-c2ccc(N3CCCCC3)c(NC(=O)c3ccco3)c2)c2ccccc2c1=O`, with 57.8% (active).

Take `N#Cc1c(NC(=O)c2ccc(Br)o2)n(-c2ccccc2)c2nc3ccccc3nc12`: the cytotoxicity is 58.7% (active). Regarding `COC(=O)Cn1cnc2c(C#N)c3n(c2c1=O)CCCCC3`, the cytotoxicity was -14.2% (inactive). Then `Fc1ccc2[nH]c3c(N4CCN(C5CCCCC5)CC4)ncnc3c2c1`, with 23.3% (inactive); and `COC(=O)c1cccc(NC(=O)C2COc3ccccc3O2)c1` (stereo not drawn), with -26.2% (inactive). Turning to `O=C(Nc1cccnc1)c1ccc(COc2ccccc2Br)o1`, the cytotoxicity was 30.3% (inactive).

As for `COc1ccc(-c2c(C)nn3c(N4CCN(Cc5ccccc5)CC4)cc(C)nc23)cc1OC`, the cytotoxicity is -4% (inactive). Then `COc1cc(OC)cc(-c2nnc(Nc3nc4c(F)cccc4s3)o2)c1`, with 5.5% (inactive). Then `O=C(CN1CCN(C(=O)c2ccccc2F)CC1)Nc1ccc(Br)cc1`, with -5.9% (inactive); and `O=C1C(Cl)=C(NCC2CCCO2)C(=O)N1CCc1ccccc1` (stereo not drawn), with -4.3% (inactive). Then `CCOC(=O)CSc1nc(N)c(C#N)c(-c2ccc(OC)cc2)c1C#N`, with -14.8% (inactive); and `COc1ccc(-c2nnc3sc(-c4c(OC)cccc4OC)nn23)cc1`, with 10.6% (inactive).

On to `CSc1nc(NCc2ccco2)c2c3c(sc2n1)CN(C)CC3`, for which the cytotoxicity is -5.3% (inactive). Then `CCCc1c(C(=O)OCC)[nH]c2c1C(=O)CCC2`, with 10% (inactive). In the case of `CCOc1ccc(C(=O)Nc2c3c(nn2-c2cccc(C)c2C)CS(=O)C3)cc1` (stereo not drawn), the cytotoxicity was -6.5% (inactive). Turning to `CCCCc1ccc(NC(=O)COCC)cc1`, the cytotoxicity is -2.8% (inactive). Then `Cc1cc(C)nc(SC(C)C(=O)Nc2ccc(S(N)(=O)=O)cc2)n1` (stereo not drawn), with -10.7% (inactive). Then `CN(C)c1nc(SCCOC(=O)Nc2ccccc2)nc(N(C)C)n1`, with 16.1% (inactive); and `O=c1oc2cc(O)ccc2c2c1CCCC2`, with 30.5% (inactive); and `COc1ccc(-c2cc(C(F)(F)F)nc(SCC(=O)N3CC(C)OC(C)C3)n2)cc1OC` (stereo not drawn), with -1.3% (inactive). Then `COCc1nc2ccccc2n1Cc1ccc(Br)cc1`, with -5.7% (inactive). For `Cc1ccc(S(=O)(=O)c2c(C)nn(C(C)(C)C)c2OC(=O)c2cccs2)cc1`, the cytotoxicity is 5% (inactive). Then `c1ccc(CSc2nnc(-c3cccs3)n2Cc2ccco2)cc1`, with -21.5% (inactive); and `Cc1ccc2c(c1)c1c3n2CCN(C(=O)C2CC2)C3CCC1` (stereo not drawn), with -2.9% (inactive). Then `CCNC(=O)CP(=O)(c1ccccc1)c1ccccc1`, with 1.9% (inactive).

`COC(=O)/C(=C1/Oc2cc(C)oc(=O)c2S1)C(F)(F)F`: the cytotoxicity was 70.4% (active). As for `O=c1c(C=NCCCn2ccnc2)c(-c2ccccc2)[nH]n1-c1nc2ccccc2s1`, the cytotoxicity is 63.3% (active). Then `CN1CCN(c2ncnc3c2sc2nc(N4CCCC4)c4c(c23)CC(C)(C)OC4)CC1`, with -9.3% (inactive).

For the compound `CCCNC1=C(C)C(=O)CC1`, the cytotoxicity is 15.5% (inactive). Then `Cn1c(Cn2c(=O)sc3ccccc32)nnc1SCC(=O)N1CCN(c2ccccc2)CC1`, with 8.3% (inactive); and `OC[C@H]1O[C@@H](n2cnc3c(NC4CCCC4)ncnc32)[C@H](O)[C@@H]1O`, with 3.7% (inactive). Then `CC(C)OC(=O)c1c(NC(=O)c2cccs2)sc2c1CCCC2`, with -3.4% (inactive); and `Cc1cc(NC(=O)CCCS(=O)(=O)c2nc(-c3cccs3)cc(C(F)(F)F)n2)no1`, with 4.1% (inactive).
